This is an account of results in PubChem BioAssay (NCI).

Each structure is given as a SMILES string. This is part of a sample that, as a whole, favours compounds with a hit. Of some 83,000 tested, about 20% had one in any assay.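 Values shown are percent growth following 48 h exposure of cells in 96-well plates to a single concentration of compound; below 10 was considered active.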 The source made the active and inactive calls.

This experiment relates to HCT-116 colon. As to the kind of experiment: NCI-60 one-dose screen, 48 h (100 = growth as untreated, 0 = no growth, -100 = all killed). The conditions noted are these: 10 µM unless noted.
As to `CC(C)C(C)(C)C(=O)C(C)(C)C(C)(C)C`, the growth was 97.7% (inactive).
To `Cc1[nH]nc(C(N)=O)c1[N+](=O)[O-]` belongs 99.9% (inactive); to `CCC(C)c1c(N)n(S(=O)(=O)c2ccc(C)cc2)oc1=O` (stereo not drawn), 102% (inactive).
For `C/C(=N\O)c1ccccn1`, the growth was 111% (inactive).
To `NC(=O)NCCO` belongs 109% (inactive).
`O=S1(=O)c2ccccc2Oc2ccccc21`: the growth was 102% (inactive).
To `CCN(C(C)=O)c1ccc([N+](=O)[O-])cc1` belongs 109% (inactive); to `CC(C)C(=O)OCCOc1ccc(C(C)(C)C)cc1`, 105% (inactive); to `O=C(Oc1ccccc1Cl)c1ccc(Cl)cc1Cl`, 95.2% (inactive).
In the case of `CC(=O)NC(O)C(Cl)Cl` (stereo not drawn) it was 114% (inactive).
For `NNc1ncccn1`, the growth is 98.1% (inactive).
Consider `Ic1cccs1`, for which the growth is 103% (inactive).
To `N#CC1(O)CCCCC1` belongs 103% (inactive); to `COC(=O)c1cccc([N+](=O)[O-])c1`, 110% (inactive).
Turning to `COC1OC(C(O)C(O)CO)C(O)C(O)C1O` (stereo not drawn), the growth was 90.5% (inactive).
As for `COc1cccc(C(=O)O)c1OC`, the growth is 103% (inactive).
On to `CC(=O)Oc1c(Cl)cccc1-c1ccccc1`, for which the growth is 101% (inactive).
In the case of `OCCc1ccc(Cl)cc1` it was 101% (inactive); in that of `CC(C)(N)CO[C@H]1C[C@H]2CC[C@@]1(C)C2(C)C`, 89.9% (inactive); in that of `O=C(NCc1ccccc1)c1cccc([N+](=O)[O-])c1`, 103% (inactive).
In the case of `NNc1ncnc2c1ncn2C1OC(CO)C(O)C1O` (stereo not drawn) it was 4.61% (active); in that of `CCOC(C=O)OCC`, 105% (inactive).
As to `C=CCS(C)(=O)=O`, the growth is 94% (inactive).
